# Most compounds without a hit are left out; they make up all but 15% or so of the library.
# ALOX12 inh – blocks human arachidonate 12S-lipoxygenase; 580,000 tested, 1.1% active; purified 12hLO, xylenol orange hydroperoxide absorbance; Potency, µM (titrated, usually from 108 µM), without a hit: at the highest dose activity change, negative = inhibition, most hits filed as inhibitors
# Target sequence (P18054 whole entry, looked up): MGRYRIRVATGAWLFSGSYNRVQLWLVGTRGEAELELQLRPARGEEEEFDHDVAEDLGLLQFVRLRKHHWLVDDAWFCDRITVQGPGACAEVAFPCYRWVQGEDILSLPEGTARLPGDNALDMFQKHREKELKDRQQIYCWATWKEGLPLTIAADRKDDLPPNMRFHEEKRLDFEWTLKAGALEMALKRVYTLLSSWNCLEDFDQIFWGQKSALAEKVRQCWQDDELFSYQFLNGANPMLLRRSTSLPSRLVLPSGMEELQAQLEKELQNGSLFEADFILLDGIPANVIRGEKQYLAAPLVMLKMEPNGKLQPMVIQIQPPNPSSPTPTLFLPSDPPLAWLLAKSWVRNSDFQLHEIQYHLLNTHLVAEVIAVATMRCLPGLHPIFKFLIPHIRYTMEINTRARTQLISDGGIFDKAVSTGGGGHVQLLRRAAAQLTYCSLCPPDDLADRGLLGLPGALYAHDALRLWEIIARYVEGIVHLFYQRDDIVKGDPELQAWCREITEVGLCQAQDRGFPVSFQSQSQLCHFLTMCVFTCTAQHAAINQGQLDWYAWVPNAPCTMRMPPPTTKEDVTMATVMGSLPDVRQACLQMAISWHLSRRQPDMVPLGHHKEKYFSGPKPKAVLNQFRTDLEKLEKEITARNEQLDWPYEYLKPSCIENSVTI
#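 Hydroperoxide product was detected by ferrous iron/xylenol orange as the 573 to 405 nm absorbance ratio. Arachidonic acid at 40 uM (final) was turned over for 30 min at room temperature by 150 nM human 12hLO, pH 7.0 Hepes buffer, after 15 min compound preincubation.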
# DT40 TDP1 CPT – DT40-hTDP1 cell growth loss with CPT | 420,000 tested, 12% active | chicken DT40 Tdp1-/-;hTDP1 cells + 20 nM CPT, ATP luminescence, 48 h | Potency, µM (titrated, usually from 46.2 µM), for inactives: at the top dose activity change, negative = growth inhibition, hits mostly inhibitors; note: nearly all actives have a fitted effect of over 55% in size
#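 Chicken DT40 Tdp1-/- cells stably complemented with human TDP1 were seeded at 400 cells/well in medium containing 20 nM camptothecin, exposed to pin-transferred compounds, and grown at 37 °C for at least 48 hr. Viability was read as ATP luminescence.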
# RORg inh – blocks mouse ROR gamma transcriptional activity; Drosophila S2 Gal4-RORgamma UAS-luciferase reporter, 20 h; Potency, µM (top dose mostly 53.6 µM), for inactives: at the highest dose activity change, negative = inhibition, hits mostly inhibitors; 310,000 tested, 5.4% active; note: nearly all actives have a fitted effect of over 60% in size
#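 ROR gamma transcriptional activity was tracked as Gal4-UAS luciferase output in stably transfected Drosophila Schneider cells, with compound added 1 hr before 700 uM copper sulfate induction and a 20 hr ambient-temperature incubation.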
# VP16 counter – inhibits Gal4-VP16 luciferase reporter, ROR gamma counter-screen. Drosophila S2 Gal4-VP16 UAS-luciferase, luminescence, 20 h. 310,000 tested, 3.5% active. Potency, µM (top dose mostly 53.6 µM), without a hit: at the top dose activity, negative = inhibition, most hits filed as inhibitors;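 note: Gal4-VP16 expression switched on by copper sulfate through the metallothionein promoter; nearly all actives have a fitted effect of over 50% in size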
# TDP1 cell noCPT – qHTS for Inhibitors of human tyrosyl-DNA phosphodiesterase 1 (TDP1): qHTS in cells in absence of CPT; DT40 Tdp1-/- hTDP1 cells, no CPT, ATP luminescence, 48 h; Potency, µM (titrated, usually from 46.2 µM), for the others: at the top dose activity change, negative = growth inhibition, hits mostly inhibitors; 420,000 tested, 15% active; AID 686978, 2013; note: nearly all actives have a fitted effect of over 55% in size
#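 Luminescent ATP content (CellTiter-Glo) served as the growth readout. Knockout chicken DT40 cells expressing human TDP1 were exposed to compounds without camptothecin for a minimum 48 hr at 37 °C.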
# ELG1 DNA repair – blocks ELG1-dependent DNA repair in HEK293T cells; HEK293T ELG1-luciferase reporter, luminescence, 16 h; DNA damage induced by 5-fluorouridine; Potency, µM (doses to about 46.1 µM), inactives show top-dose activity change, negative = inhibition, hits mostly inhibitors; 330,000 tested, 2.3% active; note: nearly all actives have a fitted effect of over 55% in size
#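 Cells (2,000 per well) received 5-fluorouridine plus test compound or DMSO and were incubated 16 hr at 37 °C, 5% CO2. Luciferase activity was read by luminescence 30 min after ONE-Glo addition; signal suppression marked inhibition of damage-induced ELG1 function.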
# Starred values were filed as active, the others as inactive; ? = inconclusive; / = no result given; [ ] = another dose, or the depositor's remark. Calls come from the whole dose curve; as a rule, active = well fitted curve in the direction sought with a large enough effect; inconclusive = small, poorly fitted or top-dose-only effect, or another doubt; inactive = no such curve, though single readings can be large; an effect the other way counts as inactive or inconclusive. % is set by controls: 0 for no effect and ±100 for the full control effect; potency is the fitted concentration of half-maximal effect.
SMILES,ALOX12 inh,DT40 TDP1 CPT,RORg inh,VP16 counter,TDP1 cell noCPT,ELG1 DNA repair
CCOc1ccc(/C=C/C(N)=O)cc1,25.5%,/,/,/,/,/
COc1ccc(/C=N/NC(=O)c2c(C)nc3ccc(Br)cn23)cc1OC,241.3%,8.2µM*,4.8%,-18.8%,7.31µM*,0.0%
COc1ccc2c(c1)c1c(c(=O)n(-c3cccc(C)c3)c(=O)n1Cc1cccc(Cl)c1)n2C,-17.6%,7.31µM*,/,/,5.8µM*,/
CCc1c(C(=O)NCc2ccccc2Cl)[nH]c(C)c1C(C)=O,-8.8%,23.1µM*,43.5%,-0.3%,16.4µM*,?
COCC(C)n1c(C)cc(C(=O)CSc2nnc(Nc3ccccc3F)s2)c1C (configuration not stated),325.1%,23.1µM*,?,3.2%,?,?
CC(C)NC(=O)C1Cc2c(-c3ccc4c(c3)OCO4)ccnc2O1 (configuration not stated),-20.2%,?,/,/,?,/
COC(=O)c1cccc(OCC(O)Cn2cnc3cc(C)c(C)cc32)c1 (configuration not stated),9.4%,?,31.3%,?,?,?
CC12CC3(C)CC(C)(C1)CC(C(=O)NC(=S)N1CCOCC1)(C2)C3,?,?,0.891µM*,?,?,-9.2%
COc1ccc(OC)c(C(=O)CC2(O)C(=O)N(Cc3ccccc3C)c3ccccc32)c1 (configuration not stated),-16.5%,16.4µM*,/,/,5.8µM*,/
O=C(C1CCCCC1)N1CCN(C2CCN(Cc3cccnc3)C2=O)CC1 (configuration not stated),25.1%,/,/,/,/,/
CN(CCc1ccccc1)[C@@H]1[C@H](O)[C@H](CO)O[C@@H]1CNC(=O)c1cccc(F)c1,18.1%,/,/,/,/,/
COc1cc(NS(=O)(=O)c2ccc(C)cc2)c2ncccc2c1,/,0.82µM*,1µM*,0.794µM*,1.16µM*,?
CS(=O)(=O)N1CCCC(C(=O)NC2CCN(Cc3ccccc3)CC2)CCNC(=O)CC1 (configuration not stated),36.5%,/,/,/,/,/
Cc1c(NC(=O)/C=C/c2cn(-c3ccccc3)nc2-c2ccc(F)cc2)c(=O)n(-c2ccccc2)n1C,-3.5%,14.6µM*,18.8%,-5.3%,?,3.6%
CC(NC(=O)CSCc1cccc(Br)c1)C1CC2CCC1C2 (configuration not stated),2.2%,/,/,/,/,/
COc1ccc(C(=O)c2sc(Nc3ccccc3OC)nc2N)cc1,-32.8%,/,/,/,/,/
C[C@]1(O)CCN(C(=O)c2cccc(Oc3ccccc3)c2)C[C@@H]1O,71.4%,/,/,/,/,/
CCc1cccc(NC(=S)N(CCC(C)C)C(C)c2cccs2)c1 (configuration not stated),39.8µM*,/,/,/,/,/
COc1ccc(CNC(=O)N2C[C@@H](Oc3ccccc3)C[C@@H]2C(=O)N2CCOCC2)cc1,41.3%,/,/,/,/,/
N=C(N)SCCN,1.3%,23.1µM*,31.3%,-3.5%,14.6µM*,0.8%
Cc1cccc(NS(=O)(=O)c2ccc3nc(-c4ccccc4)[nH]c3c2)c1C,-4.7%,16.4µM*,-0.2%[10 µM],-9.1%,16.4µM*,-11.9%
COc1ccc(/C=C2\N=C(C)OC2=O)cc1OC,-3.7%,10.3µM*,6.6%,-2.1%,-22.0%,5.8%
CC1=C(C)CS(=O)N(S(=O)(=O)c2ccccc2)C1 (configuration not stated),-19.5%,23.1µM*,8.91µM*,11.2µM*,10.3µM*,?
O=C(Nc1ccncc1)c1ccccc1F,0.6%,?,1.7%,-0.1%,-25.5%,10.3µM*
O=C(O)c1cn(C2CC2)c2cc(N3CCN(S(=O)(=O)c4ccc5c(c4)OCCO5)CC3)c(F)cc2c1=O,-3.1%,14.6µM*,-6.9%,0.0%,14.6µM*,?
SMILES,ALOX12 inh,DT40 TDP1 CPT,RORg inh,VP16 counter,TDP1 cell noCPT,ELG1 DNA repair
Fc1ccc(-c2noc(-c3nc(-c4ccncc4)no3)n2)cc1F,15.6%,/,/,/,/,/
Cc1ccc(C2Cn3nnc(C(=O)N4CCN(C(=O)Cc5cccc(F)c5)CC4)c3CO2)cc1 (configuration not stated),38.3%,/,/,/,/,/
CC1(C)CC(=O)C=C(NCCO)C1,197.6%[57.4 µM],-6.7%,1.6%,5.4%,-22.7%,16.0%
Cc1ccc(Cl)cc1N1CCN(C(=O)COc2ccc3c(c2)CCC3)CC1,-27.0%,-3.9%,15.4%,-12.5%,20.6µM*,-9.2%
O=C(CSc1ncnc2sc3c(c12)CCCC3)Nc1ncc(Cl)cc1Cl,18.1%,/,/,/,/,/
Cc1ccc(N(CN2CCCC2=O)C(=O)c2ccc(C)c(C)c2)cc1,-5.3%,8.2µM*,-32.9%,26.9%,7.31µM*,-3.9%
O=C(CCCSc1nc2ccccc2s1)NCc1ccc(F)cc1,-9.4%,/,/,/,/,/
CN(C(=O)COC(=O)/C=C/c1cn(-c2ccccc2)nc1-c1ccc2c(c1)OCCO2)C1CCS(=O)(=O)C1 (configuration not stated),-2.1%,?,28.4%,-1.0%,14.6µM*,20.6µM*
CC(C)n1c(SCc2ccccc2Cl)nc2c1c(=O)[nH]c(=O)n2C,-11.7%,/,/,/,/,/
Cc1cc2nc(C)c(Cc3ccccc3)c(=O)n2[nH]1,?,-8.6%,?,2.3%,-24.2%,-2.2%
COc1ccc(-c2nnc3ccc(SCc4ccco4)nn23)cc1,-29.9%,/,/,/,/,/
CCOC(=O)c1[nH]c2c(c1Cc1ccccc1OC)C(=O)CC(c1ccc(OC)cc1)C2 (configuration not stated),6.7%,?,/,/,23.1µM*,/
Cc1cccc(NC(=O)c2ccccc2O)c1C,-19.6%,20.6µM*,?,1.12µM*,?,?
CCCCNC(=O)C(CC)Sc1nc2ccccc2c(=O)n1CCc1ccc(OC)c(OC)c1 (configuration not stated),?,8.2µM*,/,/,8.2µM*,/
COc1ccc2cc(C#N)c(N3CCN(C(=O)c4ccccc4C)CC3)nc2c1,?,?,0.4%,9.7%,?,13µM*
CC(=O)N1c2ccc3ccccc3c2C(C)CC12CCCCC2 (configuration not stated),7.3%,?,-13.8%,-0.5%,?,-1.5%
CC1CC(N(C(=O)c2ccc(Cl)cc2)c2ccccc2)c2ccccc2N1C(=O)c1ccco1 (configuration not stated),1.8%,11.6µM*,-7.2%,8.9%,5.8µM*,?
COc1cccc(O)c1CN1CCC(C(=O)Nc2ccc(Oc3cccnc3)cc2)CC1,13.3%,20.6µM*,29.6%,4.5%,13µM*,-0.5%
O=C1/C(=C\c2ccc(O)cc2)SC(=S)N1/N=C/c1ccc(O)cc1,-14.2%,-25.1%,10.2%,-6.0%,-1.4%,0.0%
O=c1cc(/C=C/c2ccccc2)oc2ccccc12,11.5%,16.4µM*,?,?,?,?

# Screens (PubChem BioAssay)
